Test results reported in PubChem BioAssay (NCATS).
Records with an inconclusive call do not appear. Active and inactive are the calls of the source. Calls come from the whole dose curve; as a rule, active = well fitted cell-killing curve with a large enough effect; inconclusive = small, poorly fitted or top-dose-only effect, or effect the other way; inactive = flat fitted curve, though single readings scatter.

Tests used:
Assay in all cases: Primary qHTS to identify gynecologic anti-cancer compounds using libraries of approved drugs and bioactive compounds (AID 1345084); note: nearly all actives have a fitted effect of over 55% in size
C33A = details: Gynecologic cancer cell panel viability, ATPlite luminescence, 48 h; series mostly up to 57.5 µM
Summary of the method: (§1)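 Five-concentration response, 48 h; readout is ATP-driven luciferase luminescence.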

CASKI = details: Gynecologic cancer cell panel viability, ATPlite luminescence, 48 h; series mostly up to 57.5 µM
Summary of the method: as §1

Es-2 = details: Gynecologic cancer cell panel viability, ATPlite luminescence, 48 h; series mostly up to 57.5 µM
Summary of the method: as §1

HeLa = details: Gynecologic cancer cell panel viability, ATPlite luminescence, 48 h; series mostly up to 57.5 µM
Summary of the method: as §1

Hek293T = details: Gynecologic cancer cell panel viability, ATPlite luminescence, 48 h, control line for the selectivity index; series mostly up to 57.5 µM
Summary of the method: as §1

JEG-3 = details: Gynecologic cancer cell panel viability, ATPlite luminescence, 48 h; series mostly up to 57.5 µM
Summary of the method: as §1

OV90 = details: Gynecologic cancer cell panel viability, ATPlite luminescence, 48 h; series mostly up to 57.5 µM
Summary of the method: as §1

PA-1 = details: Gynecologic cancer cell panel viability, ATPlite luminescence, 48 h; series mostly up to 57.5 µM
Summary of the method: as §1
% is set by controls: 0 for no effect and ±100 for the full control effect; potency is the fitted concentration of half-maximal effect.

CN(C)CCn1cc(-c2ccc(F)cc2)c(-n2cccc2)n1
inactive: Potency (C33A) | Potency (CASKI) | Potency (Es-2) | Potency (HeLa) | Potency (Hek293T) | Potency (JEG-3) | Potency (OV90) | Potency (PA-1)

C=C1CC[C@H]2C(=C)CC[C@H]3C(=C)C(=O)O[C@@H]3[C@@H]12
inactive: Potency (C33A) | Potency (CASKI) | Potency (Es-2) | Potency (HeLa) | Potency (Hek293T) | Potency (JEG-3) | Potency (OV90) | Potency (PA-1)

CCCCCCCCC(=O)N[C@H](CN1CCCC1)[C@H](O)c1ccc2c(c1)OCCO2
inactive: Potency (C33A) | Potency (CASKI) | Potency (Es-2) | Potency (HeLa) | Potency (JEG-3) | Potency (PA-1)

CC(=O)OC1CC2(C)C(CCC(C)C23Cc2c(O)cc(CO)c(C=O)c2O3)C(C)(C)C1O (stereo unspecified)
inactive: Potency (C33A) | Potency (CASKI) | Potency (Es-2) | Potency (HeLa) | Potency (Hek293T) | Potency (JEG-3) | Potency (OV90) | Potency (PA-1)

COC(=O)c1cc2c(C(F)(F)F)cc(-c3ccccc3)cc2n1O
inactive: Potency (C33A) | Potency (CASKI) | Potency (Es-2) | Potency (HeLa) | Potency (Hek293T) | Potency (JEG-3) | Potency (OV90) | Potency (PA-1)

COc1ccc(N(C(=O)Nc2c(C)cccc2C)c2cc(Nc3ccc(N4CCN(C)CC4)cc3)ncn2)c(OC)c1
inactive: Potency (C33A) | Potency (CASKI) | Potency (Es-2) | Potency (HeLa) | Potency (JEG-3)

COC(CCc1ccc(O)cc1)CC(=O)CCc1ccc(O)cc1 (stereo unspecified)
inactive: Potency (C33A) | Potency (CASKI) | Potency (Es-2) | Potency (HeLa) | Potency (Hek293T) | Potency (OV90) | Potency (PA-1)

COc1ccc2cc3c(NC(=O)c4ccco4)nn(C)c3nc2c1
inactive: Potency (C33A) | Potency (CASKI) | Potency (Es-2) | Potency (HeLa) | Potency (Hek293T) | Potency (JEG-3) | Potency (PA-1)

CC1OC(OC2C(O)COC(O[C@@H]3[C@@H](O)[C@@H](O)[C@H](OC4C(OC(=O)[C@]56CCC(C)(C)CC5C5=CCC7[C@@]8(C)C[C@H](O)[C@H](OC9OC(CO)C(O)C(O)C9O)[C@@](C)(CO)C8[C@H](O)C[C@@]7(C)[C@]5(C)CC6)OCC(O)C4O)O[C@H]3C)C2O)C(O)C(O)C1O (stereo partly specified)
inactive: activity change, negative = cytotoxicity (C33A) -9.28% [at 6.55 µM] | activity change, negative = cytotoxicity (CASKI) 20% [at 6.55 µM] | activity change, negative = cytotoxicity (Es-2) -27.5% [at 6.55 µM] | activity change, negative = cytotoxicity (HeLa) -4.81% [at 6.55 µM] | activity change, negative = cytotoxicity (Hek293T) -17.3% [at 6.55 µM] | activity change, negative = cytotoxicity (JEG-3) -13.2% [at 6.55 µM] | activity change, negative = cytotoxicity (OV90) 13.1% [at 6.55 µM] | activity change, negative = cytotoxicity (PA-1) 0.113% [at 6.55 µM]

C/C=C(\C)C(=O)OC1C[C@@]2(COC(C)=O)O[C@H]2/C=C\[C@@]2(C)O[C@@H]2[C@H]2OC(=O)C(COC(C)=O)=C12 (stereo partly specified)
inactive: Potency (C33A) | Potency (CASKI) | Potency (Es-2) | Potency (HeLa) | Potency (Hek293T) | Potency (JEG-3) | Potency (OV90) | Potency (PA-1)

O=C(Nc1cccnc1)c1cc(-c2ccnc(F)c2)ccc1OCc1ccccc1
inactive: Potency (C33A) | Potency (CASKI) | Potency (Es-2) | Potency (HeLa) | Potency (Hek293T) | Potency (JEG-3) | Potency (OV90) | Potency (PA-1)

Cc1cccc(-c2[nH]ncc2-c2ccnc3ccccc23)n1
inactive: Potency (C33A) | Potency (CASKI) | Potency (Es-2) | Potency (HeLa) | Potency (Hek293T) | Potency (JEG-3) | Potency (PA-1)

CC(C)(C[C@@](O)(Cc1cc2ccncc2[nH]1)C(F)(F)F)c1cc(F)ccc1O
inactive: Potency (C33A) | Potency (CASKI) | Potency (Es-2) | Potency (HeLa) | Potency (JEG-3) | Potency (OV90) | Potency (PA-1)

O=C(NC1(c2ccccc2)CC1)c1c(CN2CCC(N3CCCCC3)CC2)c(-c2cccc(C(F)(F)F)c2)nc2cc(Br)ccc12
active: Potency (OV90) 17.8 µM
inactive: Potency (C33A) | Potency (CASKI) | Potency (Es-2) | Potency (HeLa) | Potency (JEG-3)

COC(=O)C[C@H]1[C@]2(C)C3=C(C)[C@H](c4ccoc4)C[C@H]3O[C@@H]2[C@H](O)C2[C@](C)(C(=O)OC)C=CC(=O)[C@@]21C (stereo partly specified)
inactive: Potency (C33A) | Potency (CASKI) | Potency (Es-2) | Potency (HeLa) | Potency (Hek293T) | Potency (JEG-3) | Potency (OV90) | Potency (PA-1)

CN(C)c1ccc(NC(=O)NS(=O)(=O)c2ccc(Cl)cc2)cc1
inactive: Potency (C33A) | Potency (CASKI) | Potency (Es-2) | Potency (HeLa) | Potency (Hek293T) | Potency (JEG-3) | Potency (OV90) | Potency (PA-1)

O=C(Nc1cc(C(F)(F)F)cc(C(F)(F)F)c1)c1cnc(Cl)nc1C(F)(F)F
inactive: Potency (C33A) | Potency (CASKI) | Potency (Es-2) | Potency (HeLa) | Potency (Hek293T) | Potency (JEG-3) | Potency (OV90) | Potency (PA-1)

CC(C)[C@@H](c1ccc(C(F)(F)F)cc1CN(Cc1cc(C(F)(F)F)cc(C(F)(F)F)c1)c1nnn(C)n1)N1CCC(C(=O)O)CC1
inactive: Potency (C33A) | Potency (CASKI) | Potency (Es-2) | Potency (HeLa) | Potency (Hek293T) | Potency (JEG-3) | Potency (OV90) | Potency (PA-1)

CCCC1(CCC)CCC2(CCN(CCCN(CC)CC)C2)CC1
active: Potency (C33A) 6.31 µM | Potency (CASKI) 8.91 µM | Potency (Es-2) 10 µM | Potency (HeLa) 7.08 µM | Potency (Hek293T) 8.91 µM | Potency (JEG-3) 5.62 µM | Potency (OV90) 7.08 µM | Potency (PA-1) 5.01 µM
